# Measured values taken from PubChem BioAssay AID1851 (National Center for Advancing Translational Sciences (NCATS), 2009).
# About 4,000 (25%) of roughly 16,000 compounds were called active. About 26% were inconclusive and are not listed. The list is a sample of the results. A number with no mark means an inactive call. Calls follow the shape of the dose curve; as a rule, active = well fitted curve in the direction sought with a large enough effect; inconclusive = small, poorly fitted or top-dose-only effect, or effect the other way; inactive = no such curve, though single readings can be large or run the other way.
# Target: Cytochrome P450 2C9 (Homo sapiens) (UniProt P11712)
# Assay: Cytochrome panel assay with activity outcomes
# Conditions: recombinant CYP, pro-luciferin dealkylation, luminescence, p450-cyp2c9; series mostly up to 57.1 µM; activity, negative = inhibition: at the top concentration
# % is scaled to controls: 0 for no effect and ±100 for the full control effect.
# Chain of Cytochrome P450 2C9 (Homo sapiens) (P11712 whole entry, looked up): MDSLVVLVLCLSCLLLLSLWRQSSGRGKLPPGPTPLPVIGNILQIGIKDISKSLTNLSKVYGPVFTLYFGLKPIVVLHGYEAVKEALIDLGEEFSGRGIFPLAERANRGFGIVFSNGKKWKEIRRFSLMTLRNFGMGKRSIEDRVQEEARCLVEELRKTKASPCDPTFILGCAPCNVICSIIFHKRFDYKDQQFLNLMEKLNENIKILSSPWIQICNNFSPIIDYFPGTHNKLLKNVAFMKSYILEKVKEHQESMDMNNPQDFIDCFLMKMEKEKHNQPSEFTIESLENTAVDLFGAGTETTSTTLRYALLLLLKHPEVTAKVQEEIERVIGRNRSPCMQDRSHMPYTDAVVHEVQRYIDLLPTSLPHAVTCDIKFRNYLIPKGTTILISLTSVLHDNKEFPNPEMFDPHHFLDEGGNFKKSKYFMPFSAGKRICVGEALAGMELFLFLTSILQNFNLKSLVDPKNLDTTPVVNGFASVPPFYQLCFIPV
Compound,AC50,"activity, negative = inhibition"
O=C(NCc1ccccc1)c1ccc2c(c1)C(=O)N(CC1CCCO1)C2=O (configuration not stated),,-20.4%
CN(C)CCCN1c2ccc(O)cc2Sc2ccc(Cl)cc21,,-1.91% [at 11.4 µM]
Nc1nc2c(C(=O)NCc3cccs3)nnn2c2cccc(Cl)c12,,12.5% [at 11.4 µM]
CCCCCOC(=O)CSc1nnc(-c2ccccc2)c(=O)[nH]1,2000 nM (active),
Cc1cccc(CNc2ncncc2-c2cccc(C#N)c2)c1,,-7.76% [at 2.29 µM]
CCCCN1CCCC[C@H]1C(=O)Nc1c(C)cccc1C,,18.9% [at 25.6 µM]
COCCNC(=O)CSc1nc2cc(OC)c(OC)cc2c(=O)n1Cc1ccco1,2240 nM (active),
CN=c1nc(-c2ccccc2)n(-c2ccccc2)s1,2000 nM (active),
CC(C)CN=C(N)N=C(N)N,,-6.17% [at 11.4 µM]
CC(C)=CCC/C(C)=C/CO/N=C1/C[C@@H](O)[C@@H](O)[C@@H]2[C@@H]3C(=O)N(Cc4ccccc4)C(=O)[C@H]3CC[C@@H]12,,24.4% [at 11.4 µM]
CC1CCC2(CC1)N=C(N)Nc1nc3ccccc3n12 (configuration not stated),,-29.6%
COc1cc2cc3c(N)c(C(=O)Nc4sc(C)c(C)c4C#N)sc3nc2cc1OC,,-13.7%
Fc1cccc(C2NC(=S)NC3=C2N2CCC3CC2)c1 (configuration not stated),,-27.1%
Cc1c(Cl)c(S(N)(=O)=O)cc(S(N)(=O)=O)c1NC(=O)c1ccc(Cl)cc1,,-6.54% [at 11.4 µM]
FC(F)(F)c1cc(-c2ccco2)nc(NCc2cccs2)n1,3550 nM (active),
CCc1cc2c(NCCO)ncnc2s1,1580 nM (active),
Cc1ccc(-c2nc3ccccc3s2)cc1NC(=S)NC(=O)c1ccccc1,3550 nM (active),
FC(F)(F)c1cc(-c2ccco2)nc(NCCc2ccccc2)n1,1410 nM (active),
CC1=NCC[N@@+]1(CCc1ccccc1)Cc1ccccc1,,-1.38% [at 11.4 µM]
Cn1c(=O)c(-c2ccc(Cl)cc2)nc2cncnc21,,3.26%
C[C@@H](c1ccccc1)N1C(=O)[C@@H]2[C@H]3C(=CC[C@H]2C1=O)C(=O)[C@H]1O[C@H]1[C@H]3O,,-6.91% [at 11.4 µM]
Oc1ccc2ccccc2c1Cc1c(O)ccc2ccccc12,2000 nM (active),
